Reference: PubChem BioAssay AID1259240 (Keith Lab, Institute of Cancer Science, University of …, 2017)
A number with no mark means an inactive call. The source made the active and inactive calls. No stated cut-off is given here; in the data, active means fold change mostly below about -2 (no sharp cut-off); inactive means mostly above about -1.8.

Assay: modulation of TERT promoter-driven luciferase – cell-based, luciferase reporter, human, primary screen (AID 1259240)
Conditions: A2780 TERT promoter luciferase reporter, 16 h; at 20 µM, fold versus average of vehicle-only wells

| Compound | fold change |
| --- | --- |
| Cc1cccc(C(=O)N2N=C(c3ccc(NS(C)(=O)=O)cc3)CC2c2ccco2)c1 (centres undefined) | 1.31 |
| CCOC(=O)C1CCCN(c2c(NCCN(C)C)c(=O)c2=O)C1 (centres undefined) | 1.36 |
| CCOC(=O)C1=C(CS(=O)(=O)c2ccc(F)c(C)c2)NC(=O)NC1c1ccccc1 (centres undefined) | 1.21 |
| COc1cc(C(=O)Nc2ccc3oc(-c4ccncc4)nc3c2)cc(OC)c1OC | -1.49 |
| Cn1c(C(=O)N2CCC(C(=O)NCCc3c[nH]c4ccccc34)CC2)cc2sccc21 | -1.05 |
| CCc1nc(N)c(C#N)c(-c2ccco2)c1C | -2.16 (active) |
| CNC(=O)CN1C(=O)COc2ccc(S(=O)(=O)N3CCOCC3)cc21 | -1.1 |
| O=C(ON=C1CCCC1)c1sc2ccccc2c1Cl | -1.7 |
| Cc1sc(-c2c(C#N)c(N)nc3c2CCCC3)cc1Br | -4.77 (active) |
| O=c1[nH]c2ncccc2c(=O)n1CCc1c[nH]c2ccccc12 | -1.06 |
| CCOC(=O)N1CCC(Nc2ccc3nncn3n2)CC1 | -1.14 |
| CCc1ccc2nc(Nc3nccc(C)n3)nc(C)c2c1 | 1.83 |
| O=C(c1cnc2ccccc2n1)N1CCn2c(nc3ccccc32)C1 | 1.4 |
| Cc1ccc(-n2c(-c3ccco3)nc3c(cnn3-c3ccccc3C)c2=O)cc1F | -1.09 |
| Cc1[nH]nc2c1C(c1ccc(O)cc1)NC2=O (centres undefined) | -1.14 |
| Cc1ccc(-c2nnc3c4ccccc4c(C)nn23)cc1S(=O)(=O)NCC1CCCO1 (centres undefined) | 1.3 |
| Cc1cc(/C=C2/SC(=S)N(CC(=O)O)C2=O)c(C)n1-c1ccncc1 | -3.58 (active) |
| Cc1cc(C)n2c(NC(C)C)c(-c3ccc(C)o3)nc2n1 | 1.2 |
| CCOC(=O)Cc1csc(NC(=O)Nc2cccs2)n1 | 1.33 |
| CCc1ccc2c(c1)c1n[nH]c(=S)nc1n2C | -1.88 |
| Cc1cc(C(=O)N2CCN(Cc3ccc4c(c3)OCO4)CC2)on1 | 1.36 |
| Cn1nc(-c2ccc(C(=O)N3CCCC3)cc2)c2ccccc2c1=O | 1.06 |
| COC(=O)c1ccc(C2NC(=O)c3n[nH]c(C)c32)cc1 (centres undefined) | -1.08 |
| CCCN(CCC)C(=O)C1CCCN(S(=O)(=O)c2ccc3c(c2)oc(=O)n3C)C1 (centres undefined) | 1.49 |
